From the supplement of paper PMC10849652
Of roughly 7,900 targets only a part is listed; those with a hit were picked by preference. About 0.6% of all pairs of compound and target were hits. A number with no mark means an inactive call.

Legend:
Assay in all cases: log2 fold change, soluble protein after heating vs DMSO (PISA); higher = thermal stabilisation; K562 cells, 10 uM, 30 min; active = over 0.2 and 3.5 SD of the protein, either way, in both replicates (recomputed)
[1] = compound: CC[C@@H]1C(=O)N(C)c2cnc(Nc3ccc(C(=O)NC4CCN(C)CC4)cc3OC)nc2N1C1CCCC1
In short: (§1)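 Soluble protein was defined as the supernatant after 21,000xg for 90 min. It came from K562 cells at 2×10^6 cells/mL given 10 μM compound for 30 min, heated in aliquots for 3 min across 48°C-58°C, pooled, and extracted in PBS with 0.5% NP-40 at 4°C, and was quantified by TMTpro 16plex LC-MS/MS with equalised channel sums. Thermal stability against control samples, from duplicates, is reported as log2 fold change.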

[2] = compound: CC[C@@H]1C(=O)N(C)c2cnc(Nc3ccc(C(=O)N[C@H]4CC[C@H](N5CCN(CC6CC6)CC5)CC4)cc3OC)nc2N1C(C)C [volasertib]
In short: as §1

[3] = compound: CC[C@H](C)N1C=C(C2=C(C=C(C=C21)C3=CN=C(C=C3)N4CCNCC4)C(=O)NCC5=C(C=C(NC5=O)C)C)C
In short: as §1

[4] = compound: CC[C@H](C)[C@@H](C(=O)N[C@@H]([C@@H](C)O)C(=O)N[C@@H](CC(C)C)C(=O)[C@]1(CO1)C)NC(=O)[C@H]([C@@H](C)CC)N(C)C(=O)C [epoxomicin]
In short: as §1

[5] = compound: CCn1c(C(=O)N(C2CC2)C2CC2)cc2c3c(ncn3C)c(Nc3cc(C)n(C)n3)nc21
In short: as §1

[6] = compound: CN(C)CC(=O)Nc1ccc2[nH]c(=O)c3ccccc3c2c1
In short: as §1

[7] = compound: CN(CCOC1=CC=C(C=C1)C[C@H]2C(=O)NC(=O)S2)C3=CC=CC=N3 (racemic) [rosiglitazone]
In short: as §1

[8] = compound: CN1C2=C(C3=C1C(=O)N(N=C3)CC4=CC(=CC=C4)N)SC(=C2)S(=O)C
In short: as §1

[9] = compound: CN1CCN(CCOc2cc(OC3CCOCC3)c3c(Nc4c(Cl)ccc5c4OCO5)ncnc3c2)CC1 [saracatinib]
In short: as §1

[10] = compound: CN1CCN(c2nc(C3=C(c4c[nH]c5ccccc45)C(=O)NC3=O)c3ccccc3n2)CC1 [sotrastaurin]
In short: as §1

[11] = compound: CN1CC[C@H](c2c(O)cc(O)c3c(=O)cc(-c4ccccc4Cl)oc23)[C@H](O)C1 [alvocidib]
In short: as §1

[12] = compound: CN1CCc2c(c3ccccc3n2Cc2ccc(C(=O)NO)cc2)C1 [Tubastatin A]
In short: as §1

[13] = compound: CNC(=O)C1=CC=CC=C1NC2=NC(=NC=C2Cl)NC3=C(C=C(C=C3)N4CCOCC4)OC
In short: as §1

[14] = compound: CNC(=O)c1ccc(Nc2ncc(C(F)(F)F)c(NCc3nccnc3N(C)S(C)(=O)=O)n2)cc1 [defactinib]
In short: as §1

[15] = compound: CNCc1ccc(-c2[nH]c3cc(F)cc4c3c2CCNC4=O)cc1 [rucaparib]
In short: as §1

[16] = compound: CNc1nc(-c2ccc3c(N)n[nH]c3c2)cc(N2C[C@@H](C(=O)NC3CCCCC3)CC[C@H]2C)n1
In short: as §1

[17] = compound: COC(=O)N[C@@H](C)CNc1nccc(-c2cn(C(C)C)nc2-c2cc(Cl)cc(NS(C)(=O)=O)c2F)n1 [encorafenib]
In short: as §1

[18] = compound: COC(=O)[C@H](CCSC)NC(=O)C1=C(C=C(C=C1)NC[C@H](CS)N)C2=CC=CC=C2
In short: as §1

[19] = compound: CCn1cc(-c2ccnc3[nH]c(-c4cccc(CN(C)C)c4)cc23)c(-c2ccc(NC(=O)N(C)C)cc2)n1
In short: as §1

[20] = compound: CN1CCC(CNc2ccc3ncc(-c4cccc(OC(F)(F)F)c4)n3n2)CC1
In short: as §1

Sequence of UniProt Q86X95 (Q86X95 whole entry, looked up): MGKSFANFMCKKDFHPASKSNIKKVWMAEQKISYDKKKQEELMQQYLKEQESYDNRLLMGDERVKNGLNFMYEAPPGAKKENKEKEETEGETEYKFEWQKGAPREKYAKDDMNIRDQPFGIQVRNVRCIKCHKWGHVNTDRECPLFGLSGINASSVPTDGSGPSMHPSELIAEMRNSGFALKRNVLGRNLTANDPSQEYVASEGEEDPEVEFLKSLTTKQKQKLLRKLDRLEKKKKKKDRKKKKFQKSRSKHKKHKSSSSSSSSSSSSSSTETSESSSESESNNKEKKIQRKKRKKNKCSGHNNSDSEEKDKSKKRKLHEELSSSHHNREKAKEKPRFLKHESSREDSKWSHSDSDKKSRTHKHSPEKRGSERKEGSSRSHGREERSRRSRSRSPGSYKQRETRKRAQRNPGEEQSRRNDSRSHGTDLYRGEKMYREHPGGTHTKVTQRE
Sequence of UniProt Q9NRR8 (Q9NRR8 whole entry, looked up): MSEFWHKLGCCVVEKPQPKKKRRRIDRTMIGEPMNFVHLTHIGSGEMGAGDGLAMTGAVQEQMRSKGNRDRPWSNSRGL
Sequence of UniProt Q9UNS2 (Q9UNS2 whole entry, looked up): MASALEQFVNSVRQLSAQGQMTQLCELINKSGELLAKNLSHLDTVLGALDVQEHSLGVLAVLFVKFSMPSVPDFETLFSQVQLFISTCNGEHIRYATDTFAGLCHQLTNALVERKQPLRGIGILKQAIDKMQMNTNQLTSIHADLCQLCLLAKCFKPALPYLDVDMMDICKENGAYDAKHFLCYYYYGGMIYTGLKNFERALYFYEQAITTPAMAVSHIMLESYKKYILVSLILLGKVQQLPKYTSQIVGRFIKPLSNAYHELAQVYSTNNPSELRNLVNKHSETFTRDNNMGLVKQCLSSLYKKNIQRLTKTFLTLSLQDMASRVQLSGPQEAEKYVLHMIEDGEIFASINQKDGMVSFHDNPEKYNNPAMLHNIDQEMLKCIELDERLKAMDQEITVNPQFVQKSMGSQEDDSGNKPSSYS
Sequence of UniProt P30281 (P30281 whole entry, looked up): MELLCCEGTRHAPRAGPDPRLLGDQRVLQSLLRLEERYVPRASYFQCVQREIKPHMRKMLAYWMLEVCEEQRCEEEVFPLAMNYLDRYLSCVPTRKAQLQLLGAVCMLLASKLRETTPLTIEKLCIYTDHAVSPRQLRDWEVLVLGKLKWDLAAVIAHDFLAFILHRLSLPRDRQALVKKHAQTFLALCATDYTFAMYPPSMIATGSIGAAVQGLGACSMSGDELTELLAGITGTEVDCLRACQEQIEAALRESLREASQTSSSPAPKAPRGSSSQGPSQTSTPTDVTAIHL
Sequence of UniProt P51911 (P51911 whole entry, looked up): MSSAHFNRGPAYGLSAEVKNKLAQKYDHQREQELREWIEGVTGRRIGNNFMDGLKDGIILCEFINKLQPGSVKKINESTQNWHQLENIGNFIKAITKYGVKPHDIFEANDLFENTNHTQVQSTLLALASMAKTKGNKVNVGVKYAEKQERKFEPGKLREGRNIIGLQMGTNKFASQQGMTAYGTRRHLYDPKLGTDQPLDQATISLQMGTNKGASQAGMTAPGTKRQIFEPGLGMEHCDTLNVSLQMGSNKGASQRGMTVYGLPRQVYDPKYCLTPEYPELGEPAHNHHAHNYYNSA
Sequence of UniProt Q9BWU1 (Q9BWU1 whole entry, looked up): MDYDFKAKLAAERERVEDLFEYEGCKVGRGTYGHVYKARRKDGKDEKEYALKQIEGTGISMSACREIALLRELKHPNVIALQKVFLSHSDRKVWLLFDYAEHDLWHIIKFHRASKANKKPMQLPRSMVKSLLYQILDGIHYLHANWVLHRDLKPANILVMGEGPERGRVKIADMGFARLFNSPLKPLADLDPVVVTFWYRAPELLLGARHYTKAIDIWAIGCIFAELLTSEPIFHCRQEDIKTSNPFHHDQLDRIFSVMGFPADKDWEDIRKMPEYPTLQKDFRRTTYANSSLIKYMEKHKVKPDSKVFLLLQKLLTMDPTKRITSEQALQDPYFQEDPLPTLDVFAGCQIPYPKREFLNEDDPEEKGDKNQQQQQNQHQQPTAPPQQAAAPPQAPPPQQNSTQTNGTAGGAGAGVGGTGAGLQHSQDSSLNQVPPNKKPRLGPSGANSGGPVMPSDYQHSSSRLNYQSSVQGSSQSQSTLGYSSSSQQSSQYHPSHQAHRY
Sequence of UniProt Q9Y2V0 (Q9Y2V0 whole entry, looked up): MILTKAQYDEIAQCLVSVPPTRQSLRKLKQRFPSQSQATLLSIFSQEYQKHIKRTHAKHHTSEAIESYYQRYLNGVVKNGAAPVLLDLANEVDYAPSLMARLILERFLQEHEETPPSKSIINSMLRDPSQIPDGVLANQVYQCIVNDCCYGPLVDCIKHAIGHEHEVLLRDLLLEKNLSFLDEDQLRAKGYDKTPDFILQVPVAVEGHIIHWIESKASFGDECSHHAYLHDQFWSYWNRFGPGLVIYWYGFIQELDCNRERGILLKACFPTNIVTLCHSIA
Sequence of UniProt Q8N668 (Q8N668 whole entry, looked up): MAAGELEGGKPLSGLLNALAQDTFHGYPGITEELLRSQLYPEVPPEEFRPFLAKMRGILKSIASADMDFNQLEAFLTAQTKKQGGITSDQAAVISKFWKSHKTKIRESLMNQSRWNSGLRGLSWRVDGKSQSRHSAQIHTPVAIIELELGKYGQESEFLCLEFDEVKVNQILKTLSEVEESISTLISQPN
Sequence of UniProt Q8N4S0 (Q8N4S0 whole entry, looked up): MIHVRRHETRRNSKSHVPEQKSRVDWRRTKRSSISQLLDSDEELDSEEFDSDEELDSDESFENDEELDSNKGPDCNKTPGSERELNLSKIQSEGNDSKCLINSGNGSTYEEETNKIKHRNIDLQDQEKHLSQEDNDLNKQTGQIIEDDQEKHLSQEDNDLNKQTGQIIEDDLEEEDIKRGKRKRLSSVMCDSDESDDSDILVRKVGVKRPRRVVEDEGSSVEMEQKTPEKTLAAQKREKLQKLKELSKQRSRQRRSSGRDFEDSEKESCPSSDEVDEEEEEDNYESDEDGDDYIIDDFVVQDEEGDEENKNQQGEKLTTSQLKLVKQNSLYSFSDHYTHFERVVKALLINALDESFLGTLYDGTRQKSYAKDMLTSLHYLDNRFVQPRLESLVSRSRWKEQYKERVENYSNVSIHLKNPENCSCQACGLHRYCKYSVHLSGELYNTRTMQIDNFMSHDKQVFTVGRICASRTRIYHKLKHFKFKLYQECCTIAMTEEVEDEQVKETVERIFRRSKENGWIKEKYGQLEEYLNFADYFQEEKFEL

Target	log2 fold change [1]	log2 fold change [2]	log2 fold change [3]	log2 fold change [4]	log2 fold change [5]	log2 fold change [6]	log2 fold change [7]	log2 fold change [8]	log2 fold change [9]	log2 fold change [10]	log2 fold change [11]	log2 fold change [12]	log2 fold change [13]	log2 fold change [14]	log2 fold change [15]	log2 fold change [16]	log2 fold change [17]	log2 fold change [18]	log2 fold change [19]	log2 fold change [20]
CDC42SE1 (UniProt Q9NRR8)	-0.995 (active)	-2.6 (active)	-0.127	0.031	0.029	0.05	-0.017	-0.074	0.074	-0.033	-0.019	-0.562 (active)	0.228	-0.041	0.087	0.01	-0.032	0.077		
C15orf41 (UniProt Q9Y2V0)	-0.04	-0.188		-0.165	-0.023	-0.022		0.019	0.009	0.042	-0.042	0.011	-0.137	-0.008	0.081	-0.017	0.01	0.079	-0.333 (active)	0.001
CDK19 (UniProt Q9BWU1)	0.016	-0.064	0.069	-0.114	0.038	-0.068		0.003	0.006	0.035	0.585 (active)	-0.104	-0.209	0.046	0.345	0.03	-0.086	-0.005	-0.1	0.456
CIR1 (UniProt Q86X95)	0	0.049		-0.212	-0.015	0.142	-0.169	0.234	-0.02	-0.039	0.256	0.078	-0.061	0.418	0.102	0.057	0.04	0.207	0.055	-0.458
CCDC82 (UniProt Q8N4S0)	-0.062	-0.349 (active)	-0.018	0.143	-0.057	0.001	0	-0.069	0		-0.065	0.102	0.03	-0.09	-0.069	-0.139	0.021	-0.037		
CCND3 (UniProt P30281)	-0.085	0.102		0.363 (active)	-0.003	-0.022	-0.025	0.063	0.03		0.008	0.242	-0.018	-0.037	0.113	-0.067	-0.11	0	-0.021	-0.175
COPS3 isoform 2 (UniProt Q9UNS2)	0.079	0.031	0.001	0.059		-0.165	-0.046			0.134		-0.005		0.109	-0.055		-0.041	0.059	-0.075	-0.124
COMMD1 (UniProt Q8N668)	-0.029	-0.041	0.054	-0.071	-0.063	0.019	0.016			-0.038		-0.213	0.119	-0.151	0.15		-0.028	0.092	0.157	0.295
CNN1 (UniProt P51911)	-0.049	-0.066	-0.066	-0.015		-0.007				0.15	-0.115	0.126		-0.028	0.102		-0.046	0.043	-0.403	-0.192
